Measurements taken from the supplement of paper PMC6555819.

Experiments:
Test in all cases: PBM binding z-score (relative to random genomic background probes); higher = stronger binding; sequences stand for … in GC…GCGATTGACAGCGTAGAATGAAGG
[1] = tested on: PPARg:RXRa DBDmut IVT, anti-RXR (DBD mutation: RXRa K156A/R161A, NR concentration 270 nM, RXRa partner concentration 90 nM)
Method in brief: (§1)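 Binding buffer was PBS pH 7.4 with 2% milk, 0.02% Triton X-100, 1 mM DTT, 0.2 mg/mL BSA and 0.4 mg/ml salmon testes DNA. In it, ligand-free nuclear receptor dimers were incubated 1 h on custom Agilent 4×180K protein-binding microarrays carrying double-stranded probes. Antibodies against each partner (one per run) detected binding, and z-scores were calculated against random background probes after regression normalization of scanned fluorescence.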

[2] = tested on: PPARg:RXRa IVT, anti-PPARg (NR concentration 270 nM, RXRa partner concentration 90 nM)
Method in brief: as §1

[3] = tested on: PPARg homodimer (NR concentration 180 nM)
Method in brief: as §1

[4] = tested on: PXR:RXRa (NR concentration 270 nM, RXRa partner concentration 90 nM)
Method in brief: as §1

[5] = tested on: PXR homodimer (NR concentration 270 nM)
Method in brief: as §1

[6] = tested on: RARa:RXR (NR concentration 270 nM, RXRa partner concentration 90 nM)
Method in brief: as §1

[7] = tested on: RARa homodimer (NR concentration 270 nM)
Method in brief: as §1

[8] = tested on: RARb:RXRa (NR concentration 270 nM, RXRa partner concentration 90 nM)
Method in brief: as §1

[9] = tested on: RARb homodimer (NR concentration 270 nM)
Method in brief: as §1

[10] = tested on: RARg:RXRa (NR concentration 270 nM, RXRa partner concentration 90 nM)
Method in brief: as §1

[11] = tested on: RARg homodimer (NR concentration 270 nM)
Method in brief: as §1

[12] = tested on: RXRa DBDmut IVT, anti-RXR (DBD mutation: RXRa K156A/R161A, NR concentration 90 nM)
Method in brief: as §1

[13] = tested on: RXRa homodimer (NR concentration 180 nM)
Method in brief: as §1

[14] = tested on: THRa:RXRa (NR concentration 90 nM, RXRa partner concentration 90 nM)
Method in brief: as §1

[15] = tested on: THRa homodimer (NR concentration 90 nM)
Method in brief: as §1

[16] = tested on: VDR homodimer (NR concentration 270 nM)
Method in brief: as §1

[17] = tested on: VDR:RXRa (NR concentration 270 nM, RXRa partner concentration 90 nM)
Method in brief: as §1

| Sequence | PBM binding z-score [1] | PBM binding z-score [2] | PBM binding z-score [3] | PBM binding z-score [4] | PBM binding z-score [5] | PBM binding z-score [6] | PBM binding z-score [7] | PBM binding z-score [8] | PBM binding z-score [9] | PBM binding z-score [10] | PBM binding z-score [11] | PBM binding z-score [12] | PBM binding z-score [13] | PBM binding z-score [14] | PBM binding z-score [15] | PBM binding z-score [16] | PBM binding z-score [17] |
| --- | --- | --- | --- | --- | --- | --- | --- | --- | --- | --- | --- | --- | --- | --- | --- | --- | --- |
| CCGAGTAGGTTACGAGGTGGCATTCAGTGCGAAT | 4.75 | 3.92 | 0.24 | 0.618 | -0.0659 | 0.472 | -0.0316 | 1.03 | 0.473 | 0.479 | 0.466 | 0.226 | 0.697 | 0.837 | -0.2 | 0.0157 | – |
| CTATGTAGGTTAAGCGGGTCATTCAGTTTGAAAG | 7.52 | 7.09 | 2.08 | 3.8 | 8.04 | 3.31 | 0.415 | 2.16 | 2.58 | 2.62 | 1.94 | 1.29 | 3.17 | 2.56 | 0.448 | 3.14 | – |
| CCGAGTAGGTTAGGAGGGGGCATTCAGTGCGAAT | 3.01 | 4.36 | 2.59 | 4.53 | 6.27 | 2.88 | 0.952 | 2.06 | 2.05 | 2.89 | 2.76 | 1.76 | 1.87 | 3.46 | 1.44 | 4.12 | – |
| CTATGTAGGTTAAGAGGGTCATTCAGTTTGAAAG | 7.34 | 7.14 | 2.35 | 3.96 | 5.84 | 3.56 | 0.734 | 2.63 | 3.03 | 3.16 | 2.3 | 1.33 | 3.33 | 2.42 | 0.33 | 3.39 | – |
| CCGAGTAGGTTACGAGGGGGCAATCAGTGCGAAT | 4.92 | 4.42 | 2.06 | 4.26 | 2.9 | 2.87 | 0.639 | 2.16 | 2.19 | 3.42 | 2.54 | 1.02 | 2.13 | 3.65 | 0.431 | 2.8 | – |
| CTATGTAGGTTAAGGGGGTCATTCGGTTTGAAAG | 6.81 | 7.73 | 4.23 | 5.97 | 12.4 | 6.04 | 1.33 | 3.54 | 3.85 | 5.36 | 3.97 | 2.56 | 5.74 | 3.79 | 1.93 | 6.78 | – |
| TCGAGTAAGTTACGGGGGCATTCAGGGATGAAGA | 1.55 | 3.02 | 0.93 | 2.63 | 1.19 | 2.22 | 0.119 | 1.34 | 1.15 | 1.48 | 0.746 | 1.48 | 1.4 | 3.54 | 0.682 | 3.03 | – |
| CCGAGTAGGTAACGAGGGGGCATTCAGTGCGAAT | 3.83 | 3.65 | 0.975 | 3.42 | 4.31 | 2.24 | 0.592 | 1.31 | 1.62 | 1.9 | 1.27 | 0.932 | 1.21 | 2.73 | 0.519 | 3.01 | 4.19 |
